{"source": "the supplement of paper PMC12067093", "about": "“Discovery and optimisation of a covalent ligand for TRIM25 and its application to targeted protein ubiquitination” (Chemical Science, 2025)", "compound": "Cc1cc(ccc1-c1ccccc1)C(=O)N1CCCN(CC1)C(=O)CCl [compound 10]", "test": "probe-labelled cysteine peptide fold change vs DMSO (competition) (log2 fold change); higher = less target engagement (more negative = stronger competition)", "conditions": "THP-1, incubation time: 4 h", "note": "About 21,000 targets were measured; listed, in parts, are those with the largest changes and a random draw of the rest.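 Further: competitive profiling in live THP-1 cells: cysteine peptides tagged with an iodoacetamide desthiobiotin (IA-DTB) probe, intensity after compound treatment relative to DMSO-treated cells.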", "data": [{"target": "PFN1_P07737_128_KCYEMASHLRR (UniProt P07737)", "sequence (P07737 whole entry, looked up)": "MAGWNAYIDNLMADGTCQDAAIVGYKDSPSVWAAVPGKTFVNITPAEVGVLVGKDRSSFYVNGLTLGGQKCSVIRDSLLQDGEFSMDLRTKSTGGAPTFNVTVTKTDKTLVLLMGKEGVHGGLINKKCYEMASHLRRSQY", "values": [{"measurement": "probe-labelled cysteine peptide fold change", "setting": "10 µM", "value": -0.531}, {"measurement": "probe-labelled cysteine peptide fold change", "setting": "50 µM", "value": -0.695}]}, {"target": "PECAM1_P16284_109_CTVIVNNK (UniProt P16284)", "values": [{"measurement": "probe-labelled cysteine peptide fold change", "setting": "10 µM", "value": 0.0288}, {"measurement": "probe-labelled cysteine peptide fold change", "setting": "50 µM", "value": 0.348}]}, {"target": "PHGDH_O43175_18_VLISDSLDPCCR (UniProt O43175)", "values": [{"measurement": "probe-labelled cysteine peptide fold change", "setting": "10 µM", "value": -0.444}, {"measurement": "probe-labelled cysteine peptide fold change", "setting": "50 µM", "value": -0.677}]}, {"target": "PIK3C2A_O00443_541_HLYQIEKPCK (UniProt O00443)", "values": [{"measurement": "probe-labelled cysteine peptide fold change", "setting": "10 µM", "value": -0.457}, {"measurement": "probe-labelled cysteine peptide fold change", "setting": "50 µM", "value": -1.29}]}, {"target": "PELP1_Q8IZL8_71_SAPHLPGLMCLLR (UniProt Q8IZL8)", "values": [{"measurement": "probe-labelled cysteine peptide fold change", "setting": "10 µM", "value": -1.13}, {"measurement": "probe-labelled cysteine peptide fold change", "setting": "50 µM", "value": -0.883}]}, {"target": "PEX6_Q13608_564_HLLLNEDPLNSCPPLMVVATTSR (UniProt Q13608)", "values": [{"measurement": "probe-labelled cysteine peptide fold change", "setting": "10 µM", "value": 0.0661}, {"measurement": "probe-labelled cysteine peptide fold change", "setting": "50 µM", "value": 0.052}]}, {"target": "PATZ1_Q9HBE1_610_KYPCPECGSFFR (UniProt Q9HBE1)", "values": [{"measurement": "probe-labelled cysteine peptide fold change", "setting": "10 µM", "value": 0.149}, {"measurement": "probe-labelled cysteine peptide fold change", "setting": "50 µM", "value": 0.151}]}, {"target": "POLR2A_P24928_451_HMCDGDIVIFNR (UniProt P24928)", "values": [{"measurement": "probe-labelled cysteine peptide fold change", "setting": "10 µM", "value": -0.0734}, {"measurement": "probe-labelled cysteine peptide fold change", "setting": "50 µM", "value": -0.107}]}, {"target": "PLA2G4C_Q9UP65_351_KTGICASK (UniProt Q9UP65)", "sequence (Q9UP65 whole entry)": "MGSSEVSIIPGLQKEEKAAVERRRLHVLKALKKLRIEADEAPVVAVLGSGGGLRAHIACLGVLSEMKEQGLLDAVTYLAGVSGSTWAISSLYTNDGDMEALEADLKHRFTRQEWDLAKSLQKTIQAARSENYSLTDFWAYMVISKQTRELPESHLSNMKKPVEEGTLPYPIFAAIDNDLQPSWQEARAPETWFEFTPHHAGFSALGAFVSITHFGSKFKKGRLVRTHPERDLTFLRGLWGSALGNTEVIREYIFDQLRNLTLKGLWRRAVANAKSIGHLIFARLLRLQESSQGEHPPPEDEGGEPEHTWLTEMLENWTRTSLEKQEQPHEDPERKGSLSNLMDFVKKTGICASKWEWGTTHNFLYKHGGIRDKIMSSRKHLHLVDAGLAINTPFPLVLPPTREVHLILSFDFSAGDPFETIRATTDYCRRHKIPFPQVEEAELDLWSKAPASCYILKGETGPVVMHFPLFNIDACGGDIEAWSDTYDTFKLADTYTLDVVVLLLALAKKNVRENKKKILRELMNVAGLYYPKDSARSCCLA", "values": [{"measurement": "probe-labelled cysteine peptide fold change", "setting": "10 µM", "value": -0.289}, {"measurement": "probe-labelled cysteine peptide fold change", "setting": "50 µM", "value": -1.38}]}, {"target": "PCDH17_O14917_335_DLGPNPIPAHCK (UniProt O14917)", "sequence (O14917 whole entry, looked up)": "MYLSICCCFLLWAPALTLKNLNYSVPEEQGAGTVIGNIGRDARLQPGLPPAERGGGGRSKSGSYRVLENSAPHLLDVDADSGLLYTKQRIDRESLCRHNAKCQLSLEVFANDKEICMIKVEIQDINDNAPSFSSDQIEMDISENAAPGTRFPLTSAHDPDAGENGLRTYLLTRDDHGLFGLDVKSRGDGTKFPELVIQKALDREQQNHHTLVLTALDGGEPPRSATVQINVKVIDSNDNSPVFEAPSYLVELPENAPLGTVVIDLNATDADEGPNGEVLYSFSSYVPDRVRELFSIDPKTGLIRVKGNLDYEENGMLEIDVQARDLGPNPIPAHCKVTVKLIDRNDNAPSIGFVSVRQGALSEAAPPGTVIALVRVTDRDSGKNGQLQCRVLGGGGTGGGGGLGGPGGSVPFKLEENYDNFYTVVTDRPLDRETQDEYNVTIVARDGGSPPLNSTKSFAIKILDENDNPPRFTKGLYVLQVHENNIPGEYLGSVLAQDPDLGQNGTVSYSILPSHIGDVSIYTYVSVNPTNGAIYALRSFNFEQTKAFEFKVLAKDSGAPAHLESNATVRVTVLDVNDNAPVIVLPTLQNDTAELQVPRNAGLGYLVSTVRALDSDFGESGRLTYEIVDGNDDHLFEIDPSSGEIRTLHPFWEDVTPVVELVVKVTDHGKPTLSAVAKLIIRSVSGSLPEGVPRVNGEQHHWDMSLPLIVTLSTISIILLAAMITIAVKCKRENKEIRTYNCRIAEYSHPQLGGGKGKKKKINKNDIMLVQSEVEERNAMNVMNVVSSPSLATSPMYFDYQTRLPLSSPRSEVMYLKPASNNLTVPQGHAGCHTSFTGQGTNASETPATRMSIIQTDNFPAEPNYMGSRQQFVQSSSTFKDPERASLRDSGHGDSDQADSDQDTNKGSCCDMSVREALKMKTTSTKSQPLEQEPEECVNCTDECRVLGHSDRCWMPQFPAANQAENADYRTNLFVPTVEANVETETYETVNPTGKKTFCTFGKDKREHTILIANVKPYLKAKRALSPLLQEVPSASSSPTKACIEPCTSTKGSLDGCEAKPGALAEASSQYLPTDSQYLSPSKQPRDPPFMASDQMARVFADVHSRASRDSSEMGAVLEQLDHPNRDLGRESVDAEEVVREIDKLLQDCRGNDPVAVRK", "values": [{"measurement": "probe-labelled cysteine peptide fold change", "setting": "10 µM", "value": -0.0867}, {"measurement": "probe-labelled cysteine peptide fold change", "setting": "50 µM", "value": -0.403}]}, {"target": "PDIA4_P13667_91+94_DTVLLEFYAPWCGHCK (UniProt P13667)", "sequence (P13667 whole entry, looked up)": "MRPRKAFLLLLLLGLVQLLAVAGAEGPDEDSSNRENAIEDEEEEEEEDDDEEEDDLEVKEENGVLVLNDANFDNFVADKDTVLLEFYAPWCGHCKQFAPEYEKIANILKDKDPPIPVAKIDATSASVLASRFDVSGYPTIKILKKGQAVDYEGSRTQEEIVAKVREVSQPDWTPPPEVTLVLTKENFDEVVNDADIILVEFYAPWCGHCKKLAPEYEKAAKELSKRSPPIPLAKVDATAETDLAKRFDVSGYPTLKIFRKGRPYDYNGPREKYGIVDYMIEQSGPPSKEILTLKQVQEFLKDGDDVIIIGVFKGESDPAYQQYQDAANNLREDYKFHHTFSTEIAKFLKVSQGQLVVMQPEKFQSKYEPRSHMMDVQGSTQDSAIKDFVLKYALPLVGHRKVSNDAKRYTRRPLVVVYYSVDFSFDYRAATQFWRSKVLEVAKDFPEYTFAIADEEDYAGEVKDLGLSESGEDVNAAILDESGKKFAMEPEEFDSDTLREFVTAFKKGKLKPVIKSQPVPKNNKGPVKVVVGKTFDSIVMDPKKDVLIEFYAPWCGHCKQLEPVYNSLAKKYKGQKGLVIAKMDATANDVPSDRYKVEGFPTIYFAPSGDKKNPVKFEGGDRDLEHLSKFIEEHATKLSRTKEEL", "values": [{"measurement": "probe-labelled cysteine peptide fold change", "setting": "10 µM", "value": -0.227}, {"measurement": "probe-labelled cysteine peptide fold change", "setting": "50 µM", "value": -1.17}]}, {"target": "PPP4R2_Q9NY27_30_EVCPVLDQFLCHVAK (UniProt Q9NY27)", "values": [{"measurement": "probe-labelled cysteine peptide fold change", "setting": "10 µM", "value": 0.0564}, {"measurement": "probe-labelled cysteine peptide fold change", "setting": "50 µM", "value": -0.311}]}, {"target": "PML_P29590_140+143_ESADFWCFECEQLLCAK (UniProt P29590)", "values": [{"measurement": "probe-labelled cysteine peptide fold change", "setting": "10 µM", "value": 0.0944}, {"measurement": "probe-labelled cysteine peptide fold change", "setting": "50 µM", "value": -0.116}]}, {"target": "PREX1_Q8TCU6_1173_DSYSECNSNR (UniProt Q8TCU6)", "values": [{"measurement": "probe-labelled cysteine peptide fold change", "setting": "10 µM", "value": 0.634}, {"measurement": "probe-labelled cysteine peptide fold change", "setting": "50 µM", "value": 1.39}]}, {"target": "PIBF1_Q8WXW3_334_CAHEEDRLER (UniProt Q8WXW3)", "sequence (Q8WXW3 whole entry, looked up)": "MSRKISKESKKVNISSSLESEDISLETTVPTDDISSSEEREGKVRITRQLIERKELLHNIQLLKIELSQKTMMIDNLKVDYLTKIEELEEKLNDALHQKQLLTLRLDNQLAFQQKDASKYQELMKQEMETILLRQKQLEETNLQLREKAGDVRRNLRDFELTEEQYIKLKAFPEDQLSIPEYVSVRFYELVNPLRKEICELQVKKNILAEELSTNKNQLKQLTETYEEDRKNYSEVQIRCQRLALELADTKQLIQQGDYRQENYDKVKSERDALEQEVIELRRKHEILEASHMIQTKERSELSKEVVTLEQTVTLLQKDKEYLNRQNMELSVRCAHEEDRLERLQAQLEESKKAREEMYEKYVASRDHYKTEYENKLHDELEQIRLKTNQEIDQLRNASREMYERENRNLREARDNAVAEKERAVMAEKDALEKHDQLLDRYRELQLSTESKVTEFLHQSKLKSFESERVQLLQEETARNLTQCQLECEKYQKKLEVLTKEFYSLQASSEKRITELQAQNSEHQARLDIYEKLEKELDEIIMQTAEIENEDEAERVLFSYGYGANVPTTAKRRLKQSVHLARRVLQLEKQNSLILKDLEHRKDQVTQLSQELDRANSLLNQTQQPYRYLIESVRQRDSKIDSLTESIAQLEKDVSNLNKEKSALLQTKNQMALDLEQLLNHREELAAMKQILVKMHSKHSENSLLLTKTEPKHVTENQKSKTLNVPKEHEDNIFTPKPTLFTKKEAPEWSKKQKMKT", "values": [{"measurement": "probe-labelled cysteine peptide fold change", "setting": "10 µM", "value": 0.47}, {"measurement": "probe-labelled cysteine peptide fold change", "setting": "50 µM", "value": 1.41}]}, {"target": "PPP1CC_P36873_140_IYGFYDECKR<|>PPP1CA_P62140_140_IYGFYDECKR (UniProt P62140+P36873)", "values": [{"measurement": "probe-labelled cysteine peptide fold change", "setting": "10 µM", "value": 0.0922}, {"measurement": "probe-labelled cysteine peptide fold change", "setting": "50 µM", "value": 0.0296}]}, {"target": "PLBD2_Q8NHP8_492_YNDFLHDPLSLCK (UniProt Q8NHP8)", "values": [{"measurement": "probe-labelled cysteine peptide fold change", "setting": "10 µM", "value": 0.0964}, {"measurement": "probe-labelled cysteine peptide fold change", "setting": "50 µM", "value": -0.267}]}, {"target": "PKN3_Q6P5Z2_131_QGAENMTHTCASGTPK (UniProt Q6P5Z2)", "values": [{"measurement": "probe-labelled cysteine peptide fold change", "setting": "10 µM", "value": -0.00333}, {"measurement": "probe-labelled cysteine peptide fold change", "setting": "50 µM", "value": -0.199}]}, {"target": "PML_P29590_479+484_CSQTQCPR (UniProt P29590)", "values": [{"measurement": "probe-labelled cysteine peptide fold change", "setting": "10 µM", "value": -0.494}, {"measurement": "probe-labelled cysteine peptide fold change", "setting": "50 µM", "value": -1.17}]}, {"target": "PCCB_P05166_291_DFFNYLPLSSQDPAPVRECHDPSDR (UniProt P05166)", "sequence (P05166 whole entry, looked up)": "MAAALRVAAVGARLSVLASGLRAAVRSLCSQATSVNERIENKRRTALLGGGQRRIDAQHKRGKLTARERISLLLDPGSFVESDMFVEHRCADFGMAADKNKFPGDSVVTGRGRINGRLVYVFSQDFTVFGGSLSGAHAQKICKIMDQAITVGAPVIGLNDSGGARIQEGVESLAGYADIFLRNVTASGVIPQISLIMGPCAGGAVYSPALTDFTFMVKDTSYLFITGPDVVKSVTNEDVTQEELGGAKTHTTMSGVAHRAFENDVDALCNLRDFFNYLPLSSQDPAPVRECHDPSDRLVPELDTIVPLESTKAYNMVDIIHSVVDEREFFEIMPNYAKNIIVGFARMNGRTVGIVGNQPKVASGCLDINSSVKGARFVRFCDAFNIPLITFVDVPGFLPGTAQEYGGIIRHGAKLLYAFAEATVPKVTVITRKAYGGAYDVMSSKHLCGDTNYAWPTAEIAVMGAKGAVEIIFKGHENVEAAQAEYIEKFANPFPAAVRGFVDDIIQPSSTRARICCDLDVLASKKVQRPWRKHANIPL", "values": [{"measurement": "probe-labelled cysteine peptide fold change", "setting": "10 µM", "value": -0.474}, {"measurement": "probe-labelled cysteine peptide fold change", "setting": "50 µM", "value": -0.454}]}, {"target": "PITPNB_P48739_13_VVLPCSVQEYQVGQLYSVAEASK (UniProt P48739)", "sequence (P48739 whole entry)": "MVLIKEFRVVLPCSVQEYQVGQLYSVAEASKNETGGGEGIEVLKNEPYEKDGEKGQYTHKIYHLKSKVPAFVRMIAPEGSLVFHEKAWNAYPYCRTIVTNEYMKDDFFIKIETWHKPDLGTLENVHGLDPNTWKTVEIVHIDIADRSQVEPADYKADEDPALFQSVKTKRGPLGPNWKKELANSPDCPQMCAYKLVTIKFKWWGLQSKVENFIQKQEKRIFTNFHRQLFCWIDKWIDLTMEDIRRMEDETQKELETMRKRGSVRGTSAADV", "values": [{"measurement": "probe-labelled cysteine peptide fold change", "setting": "10 µM", "value": -0.0113}, {"measurement": "probe-labelled cysteine peptide fold change", "setting": "50 µM", "value": 0.103}]}, {"target": "PPWD1_Q96BP3_287_AYPTSVCFSPDGK (UniProt Q96BP3)", "values": [{"measurement": "probe-labelled cysteine peptide fold change", "setting": "10 µM", "value": 0.0829}, {"measurement": "probe-labelled cysteine peptide fold change", "setting": "50 µM", "value": 0.156}]}, {"target": "PDCD6IP_Q8WUM4_691_CSDIVFAR (UniProt Q8WUM4)", "values": [{"measurement": "probe-labelled cysteine peptide fold change", "setting": "10 µM", "value": -0.00307}, {"measurement": "probe-labelled cysteine peptide fold change", "setting": "50 µM", "value": -0.0695}]}, {"target": "PDSS2_Q86YH6_71_CLLSDELSNIAMQVR (UniProt Q86YH6)", "sequence (Q86YH6 whole entry)": "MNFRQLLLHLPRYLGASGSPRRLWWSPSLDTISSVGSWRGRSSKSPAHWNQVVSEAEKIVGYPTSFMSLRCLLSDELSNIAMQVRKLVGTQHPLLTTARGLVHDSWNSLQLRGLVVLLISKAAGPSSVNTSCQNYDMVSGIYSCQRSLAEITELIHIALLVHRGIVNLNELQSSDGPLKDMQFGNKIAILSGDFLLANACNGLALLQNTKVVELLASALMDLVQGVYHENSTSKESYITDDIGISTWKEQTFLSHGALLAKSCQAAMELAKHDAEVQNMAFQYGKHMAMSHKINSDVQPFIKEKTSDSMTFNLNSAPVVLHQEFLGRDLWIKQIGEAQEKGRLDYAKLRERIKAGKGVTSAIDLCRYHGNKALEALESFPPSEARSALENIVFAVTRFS", "values": [{"measurement": "probe-labelled cysteine peptide fold change", "setting": "10 µM", "value": -0.424}, {"measurement": "probe-labelled cysteine peptide fold change", "setting": "50 µM", "value": -2.09}]}, {"target": "PLXNB2_O15031_1149_TLTETDLYCEPPEVQPPPK (UniProt O15031)", "values": [{"measurement": "probe-labelled cysteine peptide fold change", "setting": "10 µM", "value": -0.174}, {"measurement": "probe-labelled cysteine peptide fold change", "setting": "50 µM", "value": -0.00622}]}, {"target": "PLCB3_Q01970_360_CVELDVWK (UniProt Q01970)", "values": [{"measurement": "probe-labelled cysteine peptide fold change", "setting": "10 µM", "value": 0.0505}, {"measurement": "probe-labelled cysteine peptide fold change", "setting": "50 µM", "value": -0.317}]}, {"target": "PGK1_P00558_316_TGQATVASGIPAGWMGLDCGPESSK (UniProt P00558)", "sequence (P00558 whole entry, looked up)": "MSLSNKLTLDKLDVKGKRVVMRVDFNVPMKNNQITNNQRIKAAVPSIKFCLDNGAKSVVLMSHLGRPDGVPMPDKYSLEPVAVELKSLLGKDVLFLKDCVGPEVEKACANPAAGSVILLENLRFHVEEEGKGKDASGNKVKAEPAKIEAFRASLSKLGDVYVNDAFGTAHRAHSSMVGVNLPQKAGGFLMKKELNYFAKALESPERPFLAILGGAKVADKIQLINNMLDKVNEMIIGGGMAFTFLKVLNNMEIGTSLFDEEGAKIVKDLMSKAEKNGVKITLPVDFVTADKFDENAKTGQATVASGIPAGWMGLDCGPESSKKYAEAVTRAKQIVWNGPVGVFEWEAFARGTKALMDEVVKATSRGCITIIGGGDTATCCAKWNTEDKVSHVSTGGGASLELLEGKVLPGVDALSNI", "values": [{"measurement": "probe-labelled cysteine peptide fold change", "setting": "10 µM", "value": -0.217}, {"measurement": "probe-labelled cysteine peptide fold change", "setting": "50 µM", "value": 0.0673}]}, {"target": "PCBP2_Q15366_158_AITIAGIPQSIIECVK (UniProt Q15366)", "values": [{"measurement": "probe-labelled cysteine peptide fold change", "setting": "10 µM", "value": 0.149}, {"measurement": "probe-labelled cysteine peptide fold change", "setting": "50 µM", "value": -0.0185}]}, {"target": "POLK_Q9UBT6_545_SIIGFLQAGNQALSATECTLEK (UniProt Q9UBT6)", "values": [{"measurement": "probe-labelled cysteine peptide fold change", "setting": "10 µM", "value": -0.695}, {"measurement": "probe-labelled cysteine peptide fold change", "setting": "50 µM", "value": -0.377}]}, {"target": "PCID2_Q5JVF3_152_VCASDTR (UniProt Q5JVF3)", "values": [{"measurement": "probe-labelled cysteine peptide fold change", "setting": "10 µM", "value": 0.19}, {"measurement": "probe-labelled cysteine peptide fold change", "setting": "50 µM", "value": 0.0189}]}]}
